GLS inhibitor – glutaminase GLS (human) inhibition. GLS enzymatic activity, qHTS titration. Potency, µM (doses to about 45.5 µM), for inactives: at the highest dose activity change, negative = inhibition, usual class: inhibitors. actives 0.21% (n = 410,000). AID 624170; further: potency means the concentration at half of the fitted maximal effect
Target sequence (O94925 whole entry, looked up): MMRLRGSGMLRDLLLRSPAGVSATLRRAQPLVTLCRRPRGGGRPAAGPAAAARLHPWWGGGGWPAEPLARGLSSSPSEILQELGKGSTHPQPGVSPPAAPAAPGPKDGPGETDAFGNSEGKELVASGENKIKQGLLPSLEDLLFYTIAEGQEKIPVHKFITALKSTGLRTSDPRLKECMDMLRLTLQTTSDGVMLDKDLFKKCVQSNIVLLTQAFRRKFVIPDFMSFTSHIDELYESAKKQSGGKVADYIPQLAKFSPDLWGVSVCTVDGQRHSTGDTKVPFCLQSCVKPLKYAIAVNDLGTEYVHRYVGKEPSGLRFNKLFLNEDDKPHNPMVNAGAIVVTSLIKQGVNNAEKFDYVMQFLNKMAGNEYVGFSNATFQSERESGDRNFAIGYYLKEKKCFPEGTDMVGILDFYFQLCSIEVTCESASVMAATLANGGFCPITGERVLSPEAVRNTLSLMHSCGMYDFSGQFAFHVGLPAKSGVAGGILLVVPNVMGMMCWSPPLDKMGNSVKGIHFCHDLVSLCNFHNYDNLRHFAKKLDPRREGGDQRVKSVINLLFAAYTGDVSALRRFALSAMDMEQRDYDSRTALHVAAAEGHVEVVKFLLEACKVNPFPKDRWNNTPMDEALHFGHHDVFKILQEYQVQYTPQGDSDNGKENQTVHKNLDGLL
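hKGA in 45 mM KH2PO4 (pH 8.2), 0.02% Tween-20 with compound, then 1mM L-Glutamine (stock as added) plus glutamate oxidase/HRP/Amplex red coupling mix. Fluorescence read initially and after 30 min at RT; signal change reflects glutamate formation.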
VDR inhibitor – blocks the human vitamin D receptor; P11473; Potency, µM, for inactives: max response, negative = inhibition, most hits filed as inhibitors; VDR-SRC2-3 peptide fluorescence polarization, 2 h; actives 0.93% (n = 400,000); further: potency means the concentration at half of the fitted maximal effect
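Signal is fluorescence polarization, reporting how far test compounds block the interaction of VDR with the SRC2-3 coregulator peptide after a 2 h room-temperature incubation.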
KAT2A inh – blocks human GCN5L2 histone acetyltransferase; Q92830; GCN5L2 HAT assay, ThioGlo1 CoA-SH fluorescence; Potency, µM (titrated, usually from 58.9 µM), without a hit: top-dose activity change, negative = inhibition, most hits filed as inhibitors; actives 0.21% (n = 390,000); further: potency means the concentration at half of the fitted maximal effect
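GCN5L2 (20 nM) in 50mM HEPES pH 7.5, 0.1mM EDTA, 0.01% Tween-20 preincubated 15 min with compounds at room temperature. Reaction started with H3(1-25) 75uM, acetyl-CoA 70uM, ThioGlo1 50uM; CoA-thiol fluorescence (Ex340/Em540) read at 0 and 20 min.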
PI4K2A inh – PI4K2A (human) kinase inhibition; actives 0.13% (n = 420,000); AID 1346378; activity change, negative = inhibition, % at 76.9 µM; Q9BTU6; purified PI4K2A, ADP-Glo luminescence, 1 h; hits give low values; in the data active means activity change below about -50%; inconclusive means mostly about -30% to -49%;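 further: -100% = wells without enzyme as full effect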
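In this quantitative HTS, ADP production by PI4K2A was quantified luminescently after 1 h at ambient temperature; 100 microM adenosine served as plate-quality control.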
PLK1 PBD block – blocks phosphopeptide binding to human PLK1 polo-box domain; Potency, µM, without a hit: max response, negative = inhibition, hits mostly inhibitors; P53350; Plk1 PBD binding of FITC phosphopeptide, fluorescence polarization; actives 2.8% (n = 360,000); further: potency means the concentration at half of the fitted maximal effect; series mostly up to about 57 µM; nearly all actives have a fitted effect of over 65% in size
The depositor's hits bear a star; ! = not confirmed by another sample; [ ] = another dose, or the depositor's remark. Shown are actives, neighbours in structure and some others; about 3.1% of the full set was active somewhere. Unless noted, the call rests on the fitted dose curve; in most records, active means well fitted curve in the direction sought with a large enough effect; inconclusive means small, poorly fitted or top-dose-only effect, or another doubt; inactive means no such curve, though single readings can be large; an effect the other way counts as inactive or inconclusive. Unless noted, on the % scale 0 is the no-effect control and ±100 the full control effect.

`COc1ccc(OC)c(CC(C)N)c1` (centres undefined) gave GLS inhibitor 4%[99.4 µM] and PI4K2A inh inactive.
`CN1CCN(c2ccc(N)cc2Cl)CC1` gave GLS inhibitor 0%, VDR inhibitor inconclusive, KAT2A inh -2%, PI4K2A inh -8 and PLK1 PBD block 15µM*.
`C=C1C(=O)OC2CC(C)C3C=CC(=O)C3(C)C(O)C12` (centres undefined) gave GLS inhibitor -1%, VDR inhibitor inconclusive, PI4K2A inh inconclusive and PLK1 PBD block -13%.
COCCN1C(=O)NC(=O)/C(=C\c2ccc(Br)cc2)C1=O was read as GLS inhibitor -16%, VDR inhibitor inconclusive, KAT2A inh -16%, PI4K2A inh 6 and PLK1 PBD block 5.3µM*.
COc1ccc(CCn2c(O)c(C=NCc3cccnc3)c(=O)[nH]c2=O)cc1OC was read as GLS inhibitor 63%, VDR inhibitor -12%, KAT2A inh 1%, PI4K2A inh 0 and PLK1 PBD block 27µM*.
Cc1cccc(N2C(=O)/C(=C/c3ccc(CN(CCC#N)S(C)(=O)=O)o3)C(=O)NC2=S)c1 was read as GLS inhibitor inconclusive, VDR inhibitor inconclusive, KAT2A inh -14%, PI4K2A inh -17 and PLK1 PBD block 7.5µM*.
For CCOC(=O)[C@]12Cc3cc(Cl)ccc3[C@H]1N(C)C(=O)c1cc(OC)ccc12 the results were GLS inhibitor inconclusive, PI4K2A inh 14 and PLK1 PBD block 11µM*.
For CCOP(=O)(OCC)C(=Cc1cc(C(C)(C)C)c(O)c(C(C)(C)C)c1)P(=O)(OCC)OCC the results were VDR inhibitor inconclusive and KAT2A inh 23%.
Screening CCN(CC)c1nc2c(C)cccn2c(=O)c1C=C1C(=O)NC(=O)NC1=O returned GLS inhibitor 11%, VDR inhibitor 9%, KAT2A inh -7%, PI4K2A inh -19 and PLK1 PBD block -16%.
Screening CNC(=S)N(C)CCc1cc2c(c(OC)c1C=C1C(=O)NC(=O)NC1=O)OCO2 returned GLS inhibitor 0%, VDR inhibitor -4%, KAT2A inh -4%, PI4K2A inh 2 and PLK1 PBD block inconclusive.
`COC(=O)/C(C)=C\CC12OC(C)(C)C3CC(C=C4C(=O)c5c(OC)c6c(c(CC=C(C)C)c5OC431)OC(C)(CCC=C(C)C)C=C6)C2=O` (centres undefined) gave VDR inhibitor 2µM* and KAT2A inh -27%.
`O=C(O)Cn1cc(C=C2C(=O)NC(=O)NC2=O)c2ccccc21` gave GLS inhibitor 3%, VDR inhibitor -7%, KAT2A inh -17%, PI4K2A inh -29 and PLK1 PBD block inconclusive.
Screening CCCCCN1C(=O)c2cc(OC)ccc2[C@@]2(C(=O)OCC)Cc3cc(OC)ccc3[C@@H]12 returned GLS inhibitor -2%, PI4K2A inh 16 and PLK1 PBD block 4.7µM*.
Screening CCCCC/C=C\C/C=C\C/C=C\C/C=C\CCCC(=O)NCc1ccoc1 returned VDR inhibitor 22µM* and KAT2A inh 14µM*.
`C#C[C@]1(OC(=O)CCCCCC)CC[C@H]2C3CCC4=CC(=O)CC[C@@H]4[C@H]3CC[C@@]21C` (some centres undefined) gave GLS inhibitor -2%.
For CC(=O)NC(Cc1ccc(N(CCCl)CCCl)cc1)C(=O)NC(C(=O)O)C(C)C (centres undefined) the results were GLS inhibitor 1%, VDR inhibitor -12%, KAT2A inh 4%, PI4K2A inh -4 and PLK1 PBD block -5%.
Screening CN1C(=O)C(=Cc2cn(CC(=O)N3CCCCC3)c3ccccc23)C(=O)N(C)C1=O returned GLS inhibitor -5%, VDR inhibitor -11%, KAT2A inh 0%, PI4K2A inh -2 and PLK1 PBD block 13µM*.
Screening C[C@]12CCC3C(CCC4=CC(=O)CC[C@@H]43)C1CCC2O (some centres undefined) returned GLS inhibitor -14%.
For CSc1ccc(C(=O)C2CCCN(Cc3cccnc3)C2)cc1 (centres undefined) the results were GLS inhibitor 2%, VDR inhibitor -6%, KAT2A inh 1%, PI4K2A inh 5 and PLK1 PBD block -20%.
CCc1ccc(N2C(=O)NC(=O)/C(=C/c3ccsc3)C2=O)cc1 was read as KAT2A inh -3%.
COC12c3ccccc3-c3ccccc3C1C(C(=O)O)C2C(=O)O (centres undefined) was read as GLS inhibitor 18µM*, PI4K2A inh -2 and PLK1 PBD block -3%.
COc1ccc(OCC(=O)N2CCN(Cc3nc4cc([N+](=O)[O-])ccc4n3C)CC2)cc1 was read as GLS inhibitor 1%, VDR inhibitor -17%, KAT2A inh 0%, PI4K2A inh 0 and PLK1 PBD block 30µM*.
For Cc1ccc(C)c(NC(=S)NC2CC3CCC(C2)N3Cc2ccco2)c1 (centres undefined) the results were GLS inhibitor 5%, VDR inhibitor 9%, KAT2A inh 2µM*, PI4K2A inh 0 and PLK1 PBD block -4%.
For CCOC(=O)[C@]12Cc3cc(OC)ccc3[C@H]1N(CC(=O)OC)C(=O)c1cc(OC)ccc12 the results were GLS inhibitor inconclusive, PI4K2A inh 7 and PLK1 PBD block 13µM*.
For C[C@H](NC(=O)[C@@H](N)Cc1ccc(O)cc1)C(=O)NCC(=O)N(C)[C@@H](Cc1ccccc1)C(=O)NCCO the results were VDR inhibitor -2% and KAT2A inh -18%.
O=C1NC(=O)C(CCc2ccncc2)(CCc2ccncc2)C(=O)N1Cc1ccc(F)cc1 was read as GLS inhibitor 0%, VDR inhibitor 6%, KAT2A inh 0%, PI4K2A inh 4 and PLK1 PBD block inconclusive.
For CN1C(=O)C(=Cc2cn(CC#N)c3ccccc23)C(=O)N(C)C1=O the results were GLS inhibitor 7%, VDR inhibitor -16%, KAT2A inh -15%, PI4K2A inh -15 and PLK1 PBD block 1.2µM*.
CN(C)c1ccc(/C=C2/C(=O)NC(=O)N(CCc3ccc(F)cc3)C2=O)cc1 was read as GLS inhibitor 43%, VDR inhibitor inconclusive, KAT2A inh inconclusive, PI4K2A inh -9 and PLK1 PBD block 6µM*.
Screening ClCCCN1CCN(c2cccc(Cl)c2)CC1 returned PI4K2A inh -4.
Screening N#C/C(=C\c1ccc(O)c(O)c1)C(=O)NCCCNC(=O)/C(C#N)=C/c1ccc(O)c(O)c1 returned VDR inhibitor inconclusive, KAT2A inh -27% and PI4K2A inh -11.
Screening CC(=O)Oc1c2c(c(CC=C(C)C)c3c1C(=O)C1=CC4CC5C(C)(C)OC(C/C=C(\C)C(=O)O)(C4=O)[C@]15O3)OC(C)(CCC=C(C)C)C=C2 (some centres undefined) returned VDR inhibitor 1.3µM* and KAT2A inh 16µM*.
`CN(C)c1ccc(C=C2C(=O)NC(=S)NC2=O)cc1` gave GLS inhibitor 116%, VDR inhibitor inconclusive, PI4K2A inh -5 and PLK1 PBD block 2.7µM*.
`O=C1NC(=S)N(c2ccc(F)cc2)C(=O)/C1=C\c1ccoc1` gave GLS inhibitor 128%, VDR inhibitor inconclusive, KAT2A inh inconclusive, PI4K2A inh inconclusive and PLK1 PBD block 2.7µM*.

Compound activity (PubChem BioAssay)
